# Shown is part of a subset that was picked to be rich in hits.
# Cycloheximide cs – counter-screen for Shiga toxin inhibitors: cycloheximide protein synthesis inhibition; cell reporter, cycloheximide protein synthesis inhibition counterscreen; max response, %; 12% of 300,000 active; AID 2314; in the data active = max response mostly above about 13%, no sharp cut-off; inactive = mostly below about 14%; also: read at 38.3 µM for the half of the compounds with a filed dose; 0% is about no effect
# Tb PYK inh – T. brucei pyruvate kinase inhibition. TbPYK enzyme, Kinase-Glo Plus ATP luminescence, 45 min. 0.12% of 410,000 active. Q57TT1. Potency, µM (top dose mostly 76.8 µM), for the others: at the highest dose activity, negative = inhibition, hits mostly inhibitors; also: potency is read from the fitted curve at half-maximal effect; % is scaled to controls: 0 for no effect and ±100 for the full control effect; nearly all actives have a fitted effect of over 50% in size
#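 In this concentration-response screen, enzyme-free wells defined baseline while DMSO plates tracked drift. Each reaction combined TbPYK, substrate, compound and 130 uM ADP for 45 min at room temperature. Kinase-Glo Plus luminescence gave the signal.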
# LmPK inhibitor – LmPK (Leishmania mexicana) enzyme inhibition | AID 1721 | purified LmPK, Kinase-Glo ATP luminescence, 1 h | 0.37% of 290,000 active | Potency, µM (top dose mostly 57.5 µM), inactives show top-dose activity change, negative = inhibition, most hits filed as inhibitors; also: potency is read from the fitted curve at half-maximal effect; % is scaled to controls: 0 for no effect and ±100 for the full control effect
#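 Purified LmPK (0.1 nM) with 0.5 mM PEP and 0.1 mM ADP in imidazole buffer pH 7.2 with MgCl2/KCl, 1 h at room temperature. ATP formed was read by luciferase luminescence and normalized to no-enzyme and uninhibited controls.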
# Shiga inhibitor – inhibitors of Shiga toxin in Vero cells. Vero cells, Shiga toxin protein synthesis inhibition reporter. inhibition, % at 38.7 µM. 9.2% of 290,000 active. AID 2315; in the data active = inhibition mostly above about 28%, no sharp cut-off; inactive = mostly below about 43%; also: 0% is about no effect
# Giardia FBPA inh – inhibitors of Giardia lamblia fructose-1,6-bisphosphate aldolase; Potency, µM (top dose mostly 59.6 µM), for inactives: top-dose activity, negative = inhibition, most hits filed as inhibitors; A8B2U2; purified Giardia FBPA; 0.71% of 290,000 active; also: potency is read from the fitted curve at half-maximal effect; % is scaled to controls: 0 for no effect and ±100 for the full control effect; nearly all actives have a fitted effect of over 55% in size
# Target sequence (A8B2U2 whole entry, looked up): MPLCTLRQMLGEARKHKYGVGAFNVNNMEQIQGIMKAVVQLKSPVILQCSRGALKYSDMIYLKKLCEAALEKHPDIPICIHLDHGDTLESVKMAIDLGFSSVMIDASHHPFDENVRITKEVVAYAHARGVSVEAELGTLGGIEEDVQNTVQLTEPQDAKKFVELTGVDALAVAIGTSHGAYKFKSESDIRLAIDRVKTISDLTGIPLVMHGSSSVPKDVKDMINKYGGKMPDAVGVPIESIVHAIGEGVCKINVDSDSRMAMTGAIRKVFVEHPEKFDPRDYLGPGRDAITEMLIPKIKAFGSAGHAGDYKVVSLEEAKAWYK
#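 40 nM FBPA preincubated 10 min at RT with compound (up to 57.5 uM final), then substrate plus GAPDH/TPI/NAD/arsenate coupling and diaphorase/resazurin added. Fluorescence read after 20 min at RT, 525/598 nm.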
# Sm TGR inh – blocks Schistosoma mansoni thioredoxin glutathione reductase; Q962Y6; purified TGR, DTNB reduction, TNB absorbance 405 nm; Potency, µM (series often up to 114 µM), without a hit: top-dose activity change, negative = inhibition, most hits filed as inhibitors; 3% of 360,000 active; also: potency is read from the fitted curve at half-maximal effect; % is scaled to controls: 0 for no effect and ±100 for the full control effect; nearly all actives have a fitted effect of over 60% in size
#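 TGR 20 nM + NADPH 100 uM (dispensed conc.), cpd preinc 15 min RT; start with NADPH (500 uM addition) then DTNB (15 mM addition). Kinetic TNB absorbance, 405 nm filter. Four-parameter Hill fit across titration.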
# * hit, by the source's call; ? = inconclusive; . = no result given; [ ] = remark or other dose. Unless noted, calls follow the shape of the dose curve; as a rule, active = well fitted curve in the direction sought with a large enough effect; inconclusive = small, poorly fitted or top-dose-only effect, or another doubt; inactive = no such curve, though single readings can be large; an effect the other way counts as inactive or inconclusive.
SMILES,Cycloheximide cs,Tb PYK inh,LmPK inhibitor,Shiga inhibitor,Giardia FBPA inh,Sm TGR inh
O=C(Nc1cccc(S(=O)(=O)NC2=NCCC2)c1)c1ccc(=O)[nH]c1,.,7%,.,.,.,5.6µM*
CCCCCC(=O)Nc1ccc(Cl)cn1,39*,1%,-2%,61*,-1%,-5%
Cc1c(C)c2c(cc(C)c3c(-c4ccc(Br)cc4)coc32)oc1=O,.,-3%,.,.,.,5%
OC(c1cccc(Cl)c1)c1ncc(-c2ccc(C(F)(F)F)cc2)[nH]1 (stereo not drawn),.,0%,.,.,.,.
O=C(CCNc1ccc(Cl)cc1)c1cccs1,32*,0%,-4%,42*,0%,16µM*
CCc1ccccc1N(C(=O)c1snc(C(N)=O)c1N)C(C(=O)NCC1CCCO1)c1ccc(C)o1 (stereo not drawn),-2,7%,-2%,-4,-10%,6%
COc1ccc(C(=S)NC2CCCCC2)cc1,20*,?,7%,27,0%,6%
Cc1ccc2nc(NC(=O)Cn3cc4c(n3)CCCCC4)sc2c1,16*,-1%,-12%,30,?,-7%
O=C(OCC(=O)N1CCCCCC1)c1ccccc1Br,.,2%,.,.,.,-19%
COC(=O)CSc1nc2nc(C)c(Br)cc2[nH]1,1,0%,0%,9,-13%,-1%
O=C(Nc1ccc(F)cc1)c1cc2ccccc2o1,46*,5%,-3%,58*,-13%,16%
CCc1ccc(NC(=O)CSc2nccn2C2CCCC2)cc1,.,0%,.,.,.,-15%
Cc1cccc(C)c1NC(=O)C1CC2CCC1C2 (stereo not drawn),.,1%,.,.,.,.
O=C(Nc1cccc(F)c1)Nc1ccc2c(c1)CCC2,25*,0%,4%,80*,.,7%
O=C(c1cc2c(=O)n3ccccc3nc2s1)N1CCOCC1,22*,2%,-11%,39*,2%,3%
O=C(OCC(=O)c1ccco1)c1ccc2ncsc2c1,29*,-29%,-2%,58,10%,3%
Cc1ccc(-n2nc(CO)c(C(=O)NCCCc3ccccc3)n2)cc1C,.,-3%,.,.,.,2%
COc1ccc(OC)c(CCNC(=O)c2cnn(-c3ccccc3)c2C2CCN(C(=O)OC(C)(C)C)CC2)c1,.,0%[15.4 µM],.,.,.,5%
O=C(N/N=C/c1ccc2c(c1)OCO2)c1sc2cc(Cl)ccc2c1Cl,6,-10%,0%,-11,1%,-13%
COc1cccc(C(C)(O)c2nc(-c3ccc(C)c(C)c3)cs2)c1 (stereo not drawn),.,-1%,.,.,.,.
COc1ccc(Nc2ncc(C#N)c(N)n2)c(OC)c1,20*,-1%,-2%,70*,-3%,-2%
CC1(C)CC(C(CCN(Cc2ccccc2)C(=O)c2ccco2)c2ccc(F)cc2)CCO1 (stereo not drawn),15,-8%,0%,-8,1%,-9%
O=C(NCc1cccnc1)c1ccc(-c2cc(Cl)ccc2Cl)o1,1,-14%,8%,-14,-2%,40µM*
CNC(=O)Nc1cccc(C(F)(F)F)c1,12,0%,3%,10,-1%,-1%
CCc1ccc(/C=C2\SC(=S)N(CCCC(=O)Nc3ccccn3)C2=O)cc1,-6,-4%,5%,-23,1%,3%
SMILES,Cycloheximide cs,Tb PYK inh,LmPK inhibitor,Shiga inhibitor,Giardia FBPA inh,Sm TGR inh
CCN(C(=O)[C@@H]1CCCN1C(=O)c1cccs1)c1nc2cc(Cl)ccc2s1,18*,1%,0%,9,-9%,4%
O=C(C[n+]1ccc(C(=O)NCc2ccccc2)cc1)c1ccc(OC(F)F)cc1,-3,4%,3%,-4,9%,1%
Clc1ccc2c(c1)-n1cc(-c3ccccc3)nc1CO2,.,-9%,.,.,.,-9%
Oc1oc(-c2ccccc2)nc1C=NCc1ccncc1,-2,-4%,0%,2,1%,-25%
COc1ccc(/C=N/NC(=O)c2ccco2)cc1Cn1nc(C)c([N+](=O)[O-])c1C,9,-20%,7%,-10,0%,3%
C=C(C)CNC(=O)c1ccc2nc(Cc3ccc(OC)cc3)oc2c1,39*,-6%,-9%,39*,-1%,-5%
COC(=O)c1ccc(C(NC(=O)OCc2ccccc2)/C(=C/[C@@H](C)C(=O)NCc2ccc(OC)c(OC)c2)c2cccnc2)cc1 (stereo partly drawn),.,.,.,.,3%,.
CC1(C)C2CC=C(/C=N/NC(=S)NCCc3ccccc3)C1C2 (stereo not drawn),17*,-1%,-1%,29,-6%,-8%
COc1ccc(Nc2ncnc3c2c(C)c(C)n3CCO)cc1,48*,-6%,-1%,72*,5%,8%
CCN1CCN(c2cc(N3CCN(C(=O)c4ccco4)CC3)c3c4c(onc24)-c2ccccc2C3=O)CC1,1,-13%,-6%,-11,?,7.1µM*
COc1cccc(C(=O)Nc2cccc(-c3nnc(-c4ccccc4)o3)c2)c1,.,-8%,.,.,.,.
COc1cccc(CN2CCNC(=O)C2CC(=O)NCC2CCOCC2)c1 (stereo not drawn),6,3%,4%,18,.,35µM*
CS(=O)(=O)C1=NSC2=NC(=O)/C(=C\c3ccc(OS(=O)(=O)c4ccccc4)cc3)C(=N)N21,16*,4%,-10%,34*,.,-2%
Cc1ccnc(NC(=O)c2cccc(NC(=O)c3ccc(Cl)cc3)c2)c1,.,-1%,.,.,.,.
CC1(C)CC1C(=O)N/C(=C/CCCCSCC(N)C(=O)O)C(=O)O (stereo not drawn),7,-5%,.,4,-13%,.
COc1cccc2nc3cc(C)c(C)cc3nc12,59*,?,13µM*,59*,?,-30%
Cc1cccc2sc(N(Cc3cccnc3)C(=O)CCOc3ccccc3)nc12,.,0%,.,.,.,3.5µM*
CC1CCC(NC(=O)CCNC(=O)c2ccc(Br)cc2)CC1 (stereo not drawn),.,0%,.,.,.,-2%
CCc1nnc(NS(=O)(=O)c2ccc(NC(=S)NC(=O)c3cccnc3)cc2)s1,-2,-4%,-2%,-4,11%,18µM*
Cc1ccc(NC(=O)CCC(=O)Nc2ccc(C)cc2)cc1,6,0%,3%,-14,7%,2%
CC1CCC2C(C)C3C(CC4[C@@H]5CC=C6C[C@@H](O)CC[C@]6(C)C5CC[C@]34C)N2C1 (stereo partly drawn),14,.,.,-5,3%,.

# Bioassay records: PubChem BioAssay, National Center for Advancing Translational Sciences (NCATS)
